Laboratory results reported in the supplement of paper PMC10127200.
Counter-ions that a name gives are not always drawn.

Legend:
Test in all cases: Euclidean distance of Cell Painting phenotypic profile (signed KS, 77 features) to DMSO centroid (dimensionless distance); 5 or 10 uM (library dependent); higher = stronger phenotypic change vs DMSO (phenoactivity)
Settings in all cases: 48 h
786-O = tested on: 786-O
In short: (§1)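 Harmony extracted 77 features from 20X confocal images (9 fields/well) of stained cells, scoring each as a signed Kolmogorov-Smirnov statistic against same-plate vehicle wells. The cells, five cancer lines and a healthy fibroblast line, had received library compounds for 48 h at 10 or 5 uM depending on library, with 0.1% DMSO final. Phenoactivity is the Euclidean distance from each plate-position-corrected, correlation-weighted, top-dose replicate-averaged profile to the median vehicle profile.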

A549 = tested on: A549
In short: as §1

DU145 = tested on: DU145
In short: as §1

FB = tested on: FB
In short: as §1

HEPG2 = tested on: HEPG2
In short: as §1

OVCAR4 = tested on: OVCAR4
In short: as §1

In the case of O=c1[nH]cc(F)c(=O)[nH]1 [Fluorouracil (5-Fluoracil. 5-FU)], the Euclidean distance (786-O) is reported as 1.5, the Euclidean distance (A549) is reported as 3.01 and the Euclidean distance (DU145) is reported as 1.12. The Euclidean distance (FB) was 2.37, the Euclidean distance (HEPG2) was 2.13 and the Euclidean distance (OVCAR4) was 2.12.
Cc1cc(S(=O)(=O)O)c2c(C)ccc(C(C)C)cc1-2 [Sodium gualenate] showed an Euclidean distance (786-O) of 1.2, an Euclidean distance (A549) of 0.401 and an Euclidean distance (DU145) of 0.867. The Euclidean distance (FB) was 1.3, the Euclidean distance (HEPG2) was 1.18 and the Euclidean distance (OVCAR4) was 1.13.
CC(C)c1nc(CN(C)C(=O)N[C@@H](CCN2CCOCC2)C(=O)N[C@H](CC[C@H](Cc2ccccc2)NC(=O)OCc2cncs2)Cc2ccccc2)cs1 [Cobicistat (GS-9350)] gave an Euclidean distance (786-O) of 2.05, an Euclidean distance (A549) of 2.31 and an Euclidean distance (DU145) of 1.67. It also gave an Euclidean distance (FB) of 1.66, an Euclidean distance (HEPG2) of 1.23 and an Euclidean distance (OVCAR4) of 1.96.
Work on C[C@H](O)C(=O)Nc1c(I)c(C(=O)NC(CO)CO)c(I)c(C(=O)NC(CO)CO)c1I [Iopamidol] yielded an Euclidean distance (786-O) of 0.656, an Euclidean distance (A549) of 0.571 and an Euclidean distance (DU145) of 0.699. It also gave an Euclidean distance (FB) of 1.06, an Euclidean distance (HEPG2) of 0.734 and an Euclidean distance (OVCAR4) of 1.33.
C[C@@H](O)[C@H]1C(=O)N2C(C(=O)O)=C(S[C@@H]3CN[C@H](CNS(N)(=O)=O)C3)[C@H](C)[C@H]12 [Doripenem] was tested, and the Euclidean distance (786-O) was 0.636, the Euclidean distance (A549) was 0.801 and the Euclidean distance (DU145) was 0.812. It also gave an Euclidean distance (FB) of 1.15, an Euclidean distance (HEPG2) of 0.434 and an Euclidean distance (OVCAR4) of 1.45.
Work on CCCCc1oc2ccc(NS(C)(=O)=O)cc2c1C(=O)c1ccc(OCCCN(CCCC)CCCC)cc1 [Dronedarone] yielded an Euclidean distance (786-O) of 4.33, an Euclidean distance (A549) of 4.18 and an Euclidean distance (DU145) of 3.45. It also gave an Euclidean distance (FB) of 3.39, an Euclidean distance (HEPG2) of 4.6 and an Euclidean distance (OVCAR4) of 3.76.
In the case of CC1(C)Cc2c(sc(NC(=O)c3ccn[nH]3)c2C(N)=O)C(C)(C)O1, the Euclidean distance (786-O) is reported as 0.808, the Euclidean distance (A549) is reported as 0.814 and the Euclidean distance (DU145) is reported as 1.54. It also gave an Euclidean distance (FB) of 1.43, an Euclidean distance (HEPG2) of 0.816 and an Euclidean distance (OVCAR4) of 1.06.
C#Cc1cccc(Nc2ncnc3cc(OCCOC)c(OCCOC)cc23)c1 [Erlotinib] showed an Euclidean distance (786-O) of 1.68, an Euclidean distance (A549) of 2.34 and an Euclidean distance (DU145) of 1.94. The Euclidean distance (FB) was 3.62, the Euclidean distance (HEPG2) was 0.991 and the Euclidean distance (OVCAR4) was 1.87.
Compound C#Cc1cccc(Nc2ncnc3cc4c(cc23)OCCOCCOCCO4)c1 [Icotinib] has an Euclidean distance (786-O) of 1.83, an Euclidean distance (A549) of 1.46 and an Euclidean distance (DU145) of 1.62. For the same compound, the Euclidean distance (FB) was 1.18, the Euclidean distance (HEPG2) was 1.35 and the Euclidean distance (OVCAR4) was 1.32.
For O=C(O)/C=C/c1ccc(Cn2ccnc2)cc1 [Ozagrel sodium], the Euclidean distance (786-O) was 1.06, the Euclidean distance (A549) was 1.08 and the Euclidean distance (DU145) was 1.01. The Euclidean distance (FB) was 1.07, the Euclidean distance (HEPG2) was 1.03 and the Euclidean distance (OVCAR4) was 0.564.
Work on Nc1nc(Cl)nc2c1ncn2[C@@H]1O[C@H](CO)[C@@H](O)[C@@H]1F [Clofarabine] yielded an Euclidean distance (786-O) of 3.26, an Euclidean distance (A549) of 2.36 and an Euclidean distance (DU145) of 2.96. For the same compound, the Euclidean distance (FB) was 3.41, the Euclidean distance (HEPG2) was 3.02 and the Euclidean distance (OVCAR4) was 3.09.
CC(C)c1nc(CN(C)C(=O)N[C@H](C(=O)N[C@@H](Cc2ccccc2)C[C@H](O)[C@H](Cc2ccccc2)NC(=O)OCc2cncs2)C(C)C)cs1 [Ritonavir] gave an Euclidean distance (786-O) of 1.49, an Euclidean distance (A549) of 1.26 and an Euclidean distance (DU145) of 1.08. For the same compound, the Euclidean distance (FB) was 1.35, the Euclidean distance (HEPG2) was 1.58 and the Euclidean distance (OVCAR4) was 1.77.
With Nc1n[n+]([O-])c2ccccc2[n+]1[O-] [Tirapazamine] the Euclidean distance (786-O) was 2.03, the Euclidean distance (A549) was 1.01 and the Euclidean distance (DU145) was 0.984. For the same compound, the Euclidean distance (FB) was 2.3, the Euclidean distance (HEPG2) was 2.21 and the Euclidean distance (OVCAR4) was 1.52.
CN(C)[C@@H](CCOc1cccc2ccccc12)c1ccccc1 [Dapoxetine HCl] gave an Euclidean distance (786-O) of 1.49, an Euclidean distance (A549) of 0.787 and an Euclidean distance (DU145) of 2.96. It also gave an Euclidean distance (FB) of 1.26, an Euclidean distance (HEPG2) of 1.1 and an Euclidean distance (OVCAR4) of 1.26.
In the case of Cc1ncc([N+](=O)[O-])n1CCO [Metronidazole], the Euclidean distance (786-O) is reported as 0.797, the Euclidean distance (A549) is reported as 0.775 and the Euclidean distance (DU145) is reported as 0.948. The Euclidean distance (FB) was 1.08, the Euclidean distance (HEPG2) was 0.943 and the Euclidean distance (OVCAR4) was 1.6.
CC(C)(C)c1cnc(CSc2cnc(NC(=O)C3CCNCC3)s2)o1 gave an Euclidean distance (786-O) of 2.67, an Euclidean distance (A549) of 3.69 and an Euclidean distance (DU145) of 2.93. The Euclidean distance (FB) was 3.38, the Euclidean distance (HEPG2) was 2.81 and the Euclidean distance (OVCAR4) was 3.27.
Compound O=C1CCC(N2C(=O)c3ccccc3C2=O)C(=O)N1 (centres undefined) [Thalidomide] has an Euclidean distance (786-O) of 1.48, an Euclidean distance (A549) of 0.846 and an Euclidean distance (DU145) of 0.603. It also gave an Euclidean distance (FB) of 1.22, an Euclidean distance (HEPG2) of 0.461 and an Euclidean distance (OVCAR4) of 1.67.
In the case of CC1(C)CCC(c2ccc(Cl)cc2)=C(CN2CCN(c3ccc(C(=O)NS(=O)(=O)c4ccc(N[C@H](CCN5CCOCC5)CSc5ccccc5)c(S(=O)(=O)C(F)(F)F)c4)cc3)CC2)C1 [ABT-263 (Navitoclax)], the Euclidean distance (786-O) is reported as 1.75, the Euclidean distance (A549) is reported as 2.22 and the Euclidean distance (DU145) is reported as 1.24. For the same compound, the Euclidean distance (FB) was 1.16, the Euclidean distance (HEPG2) was 1.25 and the Euclidean distance (OVCAR4) was 0.98.
Compound CN(C)CCOC(c1ccc(Cl)cc1)c1ccccn1 (centres undefined) [CarbinoxaMine Maleate] has an Euclidean distance (786-O) of 1.32, an Euclidean distance (A549) of 0.778 and an Euclidean distance (DU145) of 1.98. For the same compound, the Euclidean distance (FB) was 1.44, the Euclidean distance (HEPG2) was 0.691 and the Euclidean distance (OVCAR4) was 0.935.
In the case of Cc1cccc(-c2[nH]ncc2-c2ccc3ncccc3n2)n1, the Euclidean distance (786-O) is reported as 0.773, the Euclidean distance (A549) is reported as 0.733 and the Euclidean distance (DU145) is reported as 0.91. The Euclidean distance (FB) was 1.15, the Euclidean distance (HEPG2) was 0.71 and the Euclidean distance (OVCAR4) was 0.807.
O=C1C(N(CO)C(=O)NCO)N(CO)C(=O)N1CO (centres undefined) [Diazolidinyl urea] gave an Euclidean distance (786-O) of 0.723, an Euclidean distance (A549) of 0.505 and an Euclidean distance (DU145) of 1.01. It also gave an Euclidean distance (FB) of 0.783, an Euclidean distance (HEPG2) of 0.465 and an Euclidean distance (OVCAR4) of 0.927.
In the case of OC(CCN1CCCC1)(c1ccccc1)C1CCCCC1 (centres undefined) [Procyclidine HCl], the Euclidean distance (786-O) is reported as 0.828, the Euclidean distance (A549) is reported as 0.891 and the Euclidean distance (DU145) is reported as 0.562. It also gave an Euclidean distance (FB) of 1.87, an Euclidean distance (HEPG2) of 1.33 and an Euclidean distance (OVCAR4) of 0.869.
C#C[C@]1(OC(C)=O)CC[C@H]2[C@@H]3CCC4=C[C@@H](OC(C)=O)CC[C@@H]4[C@H]3CC[C@@]21C [Ethynodiol diacetate] gave an Euclidean distance (786-O) of 1.27, an Euclidean distance (A549) of 1.31 and an Euclidean distance (DU145) of 0.938. It also gave an Euclidean distance (FB) of 1.29, an Euclidean distance (HEPG2) of 0.735 and an Euclidean distance (OVCAR4) of 1.1.
COc1cc2ncnc(Nc3ccc(F)c(Cl)c3)c2cc1OCCCN1CCOCC1 [Gefitinib (ZD1839)] showed an Euclidean distance (786-O) of 2.03, an Euclidean distance (A549) of 2.48 and an Euclidean distance (DU145) of 2.47. The Euclidean distance (FB) was 1.24, the Euclidean distance (HEPG2) was 1.6 and the Euclidean distance (OVCAR4) was 1.64.
